Values without a mark were called inactive. Inconclusive results are not listed. Entries that show only a call come without a potency. The source made the active and inactive calls. Unless noted, calls come from the whole dose curve.
Assays:
[1] = Nuclear factor erythroid 2-related factor 2/antioxidant responsive element (Nrf2/ARE) small molecule agonists: qHTS cell viability counter screen in human keratinocytes (AID 1919968; active = well fitted curve in the direction sought with a large enough effect in the repeat runs; an effect the other way counts as inactive or inconclusive; note: nearly all actives have a fitted effect of over 55% in size)
Outline: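 CellTiter-Fluor fluorescence, read 1 h after reagent, gave viability in the same wells as the ARE-luciferase assay. KeratinoSens cells (1,500/well) had 23 h compound exposure at 37 C/5% CO2 following 5 h plating.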

[2] = Nuclear factor erythroid 2-related factor 2/antioxidant responsive element (Nrf2/ARE) small molecule agonists: luciferase reporter gene qHTS assay in human keratinocytes (AID 1919969); note: nearly all actives have a fitted effect of over 35% in size; note: potency is the fitted concentration of half-maximal effect
[3] = molecular target: Gonadotropin-releasing hormone receptor (Homo sapiens) (UniProt P30968); test: Human gonadotropin-releasing hormone receptor (GnRHR) small molecule agonists, calcium flux assay in GnRHR-HEK293 cells (AID 1920063); note: nearly all actives have a fitted effect of over 35% in size
Gonadotropin-releasing hormone receptor (Homo sapiens), sequence (P30968 whole entry, looked up): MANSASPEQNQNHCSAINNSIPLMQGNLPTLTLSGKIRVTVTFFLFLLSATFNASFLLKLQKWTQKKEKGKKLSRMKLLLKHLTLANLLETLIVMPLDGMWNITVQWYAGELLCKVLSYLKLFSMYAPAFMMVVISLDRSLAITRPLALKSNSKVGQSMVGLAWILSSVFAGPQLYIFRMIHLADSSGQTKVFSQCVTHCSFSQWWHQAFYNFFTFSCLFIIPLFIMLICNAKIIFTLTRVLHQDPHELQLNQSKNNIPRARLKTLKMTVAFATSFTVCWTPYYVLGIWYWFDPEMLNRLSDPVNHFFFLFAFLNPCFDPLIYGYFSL
Outline: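 Agonist mode: compounds at 15 concentrations, in triplicate, went onto calcium dye-loaded GnRHR-HEK293 cells. Intracellular calcium was then followed as 480/540 nm fluorescence at 1 s intervals over 3 min.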

[4] = molecular target: KiSS-1 receptor (Homo sapiens) (UniProt Q969F8); test: Human kisspeptin (KISS1R) small molecule agonists, calcium flux assay in KISS1R-HEK293 cells (AID 1920064; active = well fitted curve in the direction sought with a large enough effect in the repeat runs; an effect the other way counts as inactive or inconclusive)
KiSS-1 receptor (Homo sapiens), sequence (Q969F8 whole entry, looked up): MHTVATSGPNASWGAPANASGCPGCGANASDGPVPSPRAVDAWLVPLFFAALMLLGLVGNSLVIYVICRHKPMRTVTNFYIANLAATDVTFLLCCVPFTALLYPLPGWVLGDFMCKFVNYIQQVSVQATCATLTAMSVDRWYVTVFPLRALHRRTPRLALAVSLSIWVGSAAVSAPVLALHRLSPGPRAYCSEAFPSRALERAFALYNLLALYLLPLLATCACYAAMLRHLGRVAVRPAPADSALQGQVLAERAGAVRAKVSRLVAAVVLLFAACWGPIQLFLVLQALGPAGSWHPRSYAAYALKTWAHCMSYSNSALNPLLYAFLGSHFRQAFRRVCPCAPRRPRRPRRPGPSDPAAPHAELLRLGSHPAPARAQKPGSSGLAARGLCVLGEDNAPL
Outline: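 Agonist mode: intracellular calcium rise tracked at 1 s intervals over 3 min (480/540 nm) immediately after compound addition to dye-loaded KISS1R-HEK293 stable cells. Each compound tested at 15 concentrations in triplicate.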

[5] = G protein-coupled receptor (GPCR) small molecule agonists, calcium flux assay: HEK293 wild type cell line counter screen (AID 1920065)
Outline: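 Calcium flux counter screen: compound added in agonist mode at 15 concentrations in triplicate to dye-loaded parental HEK293 cells. Fluorescence (480/540) read kinetically for 3 min; ATP served as positive control.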

[6] = p53 small molecule agonists, cell-based qHTS assay with human liver microsomes (AID 1963577)
Outline: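 Fluorescence of the beta-lactamase reporter in p53RE-bla cells, detected with LiveBLAzer substrate (2 h, room temperature, dark), served as the read-out after 16 h compound exposure at 37 C with human liver microsomes and NADPH, each 0.5 mg/mL final.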

[7] = p53 small molecule agonists, cell-based qHTS assay with rat liver microsomes (AID 1963578)
Outline: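 Cells carrying a p53 response element–beta-lactamase reporter were plated and rested 5 h, then dosed with compound in DMSO plus rat liver microsomes and NADPH, each at 0.5 mg/mL final. After 16 h at 37 C, LiveBLAzer substrate was added for 2 h.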

[8] = p53 small molecule agonists, cell-based qHTS assay with human liver microsomes: qHTS cell viability counter screen (AID 1963579); note: nearly all actives have a fitted effect of over 45% in size
Outline: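 Cytotoxicity counter screen: p53RE-bla, 4,000 cells/well; 5 h settle, 37 C/5% CO2; cpd + HLM 0.5 mg/mL + NADPH 0.5 mg/mL (final); 16 h, 37 C; CellTiter-Glo, 30 min RT, luminescence.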

[9] = p53 small molecule agonists, cell-based qHTS assay with rat liver microsomes: qHTS cell viability counter screen (AID 1963580); note: nearly all actives have a fitted effect of over 45% in size
Outline: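 Rat liver microsome (0.5 mg/mL final) and NADPH (0.5 mg/mL final) co-incubation with compounds for 16 h at 37 C on HCT-116 p53RE-bla cells; cytotoxicity taken from intracellular ATP luminescence.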

[10] = p53 small molecule agonists, cell-based qHTS assay: qHTS cell viability counter screen (AID 1963581); note: nearly all actives have a fitted effect of over 45% in size
Outline: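 Counter screen read by CellTiter-Glo luminescence (ATP content, 30 min at room temperature), run in the same wells as the beta-lactamase reporter read. HCT-116 p53RE-bla cells saw compounds for 16 h at 37 C.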

[11] = p53 small molecule agonists, cell-based qHTS assay (AID 1963582; active = well fitted activation curve with a large enough effect in the signal ratio in the repeat runs, not every such curve was filed as active; the % refers to the signal ratio)
Outline: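 Read-out is beta-lactamase FRET fluorescence after 2 h at room temperature with LiveBLAzer B/G substrate. p53 response element-bla cells were treated 16 h at 37 C with compounds in DMSO, added 5 h after seeding.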

[12] = molecular target: 5-hydroxytryptamine receptor 2A (Homo sapiens) (UniProt P28223); test: 5-hydroxytryptamine receptor 2A (HTR2A) small molecule agonists, cell-based qHTS assay (AID 1963587); note: nearly all actives have a fitted effect of over 30% in size
5-hydroxytryptamine receptor 2A (Homo sapiens), sequence (P28223 whole entry, looked up): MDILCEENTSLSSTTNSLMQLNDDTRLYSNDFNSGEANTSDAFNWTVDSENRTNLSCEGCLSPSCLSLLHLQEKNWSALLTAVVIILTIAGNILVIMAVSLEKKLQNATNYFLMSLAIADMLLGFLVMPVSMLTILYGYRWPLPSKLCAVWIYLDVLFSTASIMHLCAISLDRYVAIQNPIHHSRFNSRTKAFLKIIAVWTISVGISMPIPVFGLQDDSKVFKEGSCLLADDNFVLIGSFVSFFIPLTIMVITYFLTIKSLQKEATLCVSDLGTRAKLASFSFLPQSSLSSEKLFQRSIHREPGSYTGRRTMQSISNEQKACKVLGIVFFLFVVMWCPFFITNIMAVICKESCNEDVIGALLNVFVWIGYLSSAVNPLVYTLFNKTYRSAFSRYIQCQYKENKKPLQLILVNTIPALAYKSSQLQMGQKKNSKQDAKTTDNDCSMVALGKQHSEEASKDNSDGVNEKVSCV
Outline: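 Kinetic calcium-flux fluorescence (2 min, 1 sec intervals) after compound addition in agonist mode. HTR2A-CHO cells were cultured 18 h, then dye-loaded 1 h at 37 C.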

[13] = cAMP Responsive Elements (CRE) small molecule agonists, cell-based qHTS assay (AID 1963590)
Outline: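 Agonist mode: compound added to CRE-bla HEK 293T cells (2,000/well, 18 h after plating) for 3 h at 37 C/5% CO2. Reporter activity detected via FRET beta-lactamase substrate, 2 h room-temperature loading.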

[14] = cAMP Responsive Elements (CRE) small molecule antagonists, cell-based qHTS assay (AID 1963591; active = well fitted inhibition curve with a large enough effect in the signal ratio in the repeat runs, not every such curve was filed as active; the % refers to the signal ratio)
Outline: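 Antagonist mode: compounds are added alongside the adenylyl cyclase activator NKH477 (0.25 uM final) to CRE-bla HEK293T cells for 3 h. LiveBLAzer FRET substrate, 2 h at room temperature, reports bla expression.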

[15] = molecular target: Beta-2 adrenergic receptor (Homo sapiens) (UniProt P07550); test: Adrenergic beta2 receptor (ADRB2) small molecule agonists, cell-based qHTS assay (AID 1963593);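 note: CHO cells stably overexpressing human ADRB2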
Beta-2 adrenergic receptor (Homo sapiens), sequence (P07550 whole entry, looked up): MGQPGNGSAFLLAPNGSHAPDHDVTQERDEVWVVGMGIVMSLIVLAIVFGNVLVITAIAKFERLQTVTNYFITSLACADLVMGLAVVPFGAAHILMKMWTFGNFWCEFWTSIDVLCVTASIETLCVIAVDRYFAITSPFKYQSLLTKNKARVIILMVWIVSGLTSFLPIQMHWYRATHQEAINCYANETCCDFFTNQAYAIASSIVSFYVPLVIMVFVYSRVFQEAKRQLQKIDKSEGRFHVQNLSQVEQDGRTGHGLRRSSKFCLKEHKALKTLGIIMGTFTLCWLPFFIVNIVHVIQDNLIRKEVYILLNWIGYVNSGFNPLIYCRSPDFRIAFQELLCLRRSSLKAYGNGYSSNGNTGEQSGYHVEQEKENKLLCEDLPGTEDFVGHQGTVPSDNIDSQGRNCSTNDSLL
Outline: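 CHO cells stably over-expressing ADRB2 were plated overnight at 37C, then dosed with compounds plus a stimulation mix containing 100uM IBMX and 25uM Ro-20-1724 for 0.5hr at room temperature. cAMP was measured by HTRF competition, 1hr.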

[16] = molecular target: D(2) dopamine receptor (Homo sapiens) (UniProt P14416); test: Dopamine D2 receptor (DRD2) small molecule antagonists, cell-based qHTS assay (AID 1963595; active = well fitted inhibition curve with a large enough effect in the signal ratio in the repeat runs, with a control signal flat; the % refers to the signal ratio)
D(2) dopamine receptor (Homo sapiens), sequence (P14416 whole entry, looked up): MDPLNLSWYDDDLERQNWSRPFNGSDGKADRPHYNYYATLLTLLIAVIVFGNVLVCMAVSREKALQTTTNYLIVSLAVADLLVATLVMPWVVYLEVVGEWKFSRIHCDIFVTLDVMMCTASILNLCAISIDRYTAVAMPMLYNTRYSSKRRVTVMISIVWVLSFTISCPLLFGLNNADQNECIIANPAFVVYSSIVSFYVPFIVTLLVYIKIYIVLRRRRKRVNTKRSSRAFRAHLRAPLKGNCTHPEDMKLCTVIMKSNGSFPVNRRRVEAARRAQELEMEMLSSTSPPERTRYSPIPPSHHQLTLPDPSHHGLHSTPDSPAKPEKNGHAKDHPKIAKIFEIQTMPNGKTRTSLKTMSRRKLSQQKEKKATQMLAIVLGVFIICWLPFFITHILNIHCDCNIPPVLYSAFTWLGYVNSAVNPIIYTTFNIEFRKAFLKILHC
Outline: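 In this cell-based antagonist screen, compounds act for 10 min at room temperature before a 30 min challenge with 12 nM quinpirole and 200 nM NKH477. cAMP is quantified by HTRF competition in DRD2-HEK293 cells containing 0.1 mM Ro20-1724.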

[17] = molecular target: Muscarinic acetylcholine receptor M1 (Homo sapiens) (UniProt P11229); test: Cholinergic receptor muscarinic 1 (CHRM1) small molecule antagonists, cell-based qHTS assay (AID 1963588); note: nearly all actives have a fitted effect of over 40% in size
Muscarinic acetylcholine receptor M1 (Homo sapiens), sequence (P11229 whole entry, looked up): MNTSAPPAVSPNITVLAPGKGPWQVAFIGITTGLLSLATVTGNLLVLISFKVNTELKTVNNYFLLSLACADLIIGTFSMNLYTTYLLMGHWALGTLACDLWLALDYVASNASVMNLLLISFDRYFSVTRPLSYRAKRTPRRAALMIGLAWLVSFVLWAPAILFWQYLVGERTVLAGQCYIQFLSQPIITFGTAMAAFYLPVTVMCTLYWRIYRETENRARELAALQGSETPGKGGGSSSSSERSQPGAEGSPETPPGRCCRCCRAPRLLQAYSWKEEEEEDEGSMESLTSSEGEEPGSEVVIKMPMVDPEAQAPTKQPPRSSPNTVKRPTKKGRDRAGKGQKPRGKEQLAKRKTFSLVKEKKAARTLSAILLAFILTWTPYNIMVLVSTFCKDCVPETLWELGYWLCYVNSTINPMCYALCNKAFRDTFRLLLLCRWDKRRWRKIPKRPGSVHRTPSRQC
Outline: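 Compounds were tested at 15 concentrations in three independent runs. Dye-loaded CHRM1-CHO cells were exposed 5 min at room temperature before stimulation by acetylcholine added at 50nM. Intracellular calcium was read kinetically on FDSS for 3 min.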

[18] = molecular target: Muscarinic acetylcholine receptor M1 (Homo sapiens) (UniProt P11229); test: Cholinergic receptor muscarinic 1 (CHRM1) small molecule agonists, cell-based qHTS assay (AID 1963589); note: nearly all actives have a fitted effect of over 35% in size
Outline: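 Agonist-mode calcium-flux screen: compounds at 15 concentrations, three independent runs, were pin-transferred onto dye-loaded human CHRM1-CHO cells. Fluorescence was then recorded kinetically every second over minutes.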

[19] = molecular target: Beta-2 adrenergic receptor (Homo sapiens) (UniProt P07550); test: Adrenergic beta2 receptor (ADRB2) small molecule antagonists, cell-based qHTS assay (AID 1963592); note: series mostly up to about 92 µM; nearly all actives have a fitted effect of over 50% in size
Outline: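 Assay format: CHO-ADRB2 cells, 18-20hr seeding at 37C/5% CO2, then compound plus 1nM isoproterenol agonist mix for 0.5hr RT. Homogeneous time-resolved fluorescence cAMP detection after 1hr, expressed as 665/615 nm ratio.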

[20] = molecular target: D(2) dopamine receptor (Homo sapiens) (UniProt P14416); test: Dopamine D2 receptor (DRD2) small molecule agonists, cell-based qHTS assay (AID 1963594); note: nearly all actives have a fitted effect of over 35% in size
Outline: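 cAMP accumulation in DRD2-HEK293 cells measured by HTRF after 1 h detection; compounds added 10 min before NKH477 (200nM […]) forskolin-analogue stimulation, 30 min at room temperature, with Ro20-1724 present at 0.1 mM final.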

SMILES	Potency [1]	Potency [2]	Potency [3]	outcome [4]	outcome [5]	Potency [6]	Potency [7]	Potency [8]	Potency [9]	Potency [10]	Potency [11]	Potency [12]	Potency [13]	Potency [14]	Potency [15]	Potency [16]	Potency [17]	Potency [18]	Potency [19]	Potency [20]
CCCCN(C)C	inactive	inactive	inactive	inactive	inactive	inactive	inactive	inactive	inactive	inactive	inactive	inactive	inactive	inactive	inactive	inactive	–	–	–	–
O=C(O)c1cc(Cl)cc([N+](=O)[O-])c1Cl	inactive	inactive	inactive	inactive	inactive	inactive	inactive	inactive	inactive	inactive	inactive	–	–	–	inactive	inactive	inactive	inactive	inactive	inactive
Clc1nnc(Cl)c2ccccc12	inactive	6.08 µM (active)	inactive	inactive	inactive	inactive	inactive	inactive	inactive	inactive	inactive	–	–	inactive	–	inactive	inactive	inactive	inactive	–
CCCCCCCCCCCCC	inactive	inactive	inactive	inactive	inactive	inactive	inactive	inactive	inactive	inactive	inactive	–	inactive	–	–	inactive	inactive	inactive	–	inactive
Cn1c(=O)cc(Oc2ccc(F)cc2F)c2cnc(NCC(C)(C)O)nc21	inactive	inactive	inactive	inactive	inactive	inactive	inactive	inactive	inactive	inactive	inactive	–	–	–	inactive	inactive	inactive	inactive	inactive	inactive
Nc1cc(S(=O)(=O)O)ccc1O	inactive	inactive	inactive	inactive	inactive	inactive	inactive	inactive	inactive	inactive	inactive	–	inactive	inactive	–	inactive	inactive	inactive	inactive	inactive
CCCCCN(CCCOC)C(=O)C(CCC(=O)O)NC(=O)c1ccc(Cl)c(Cl)c1 (centres undefined)	inactive	inactive	inactive	inactive	inactive	inactive	inactive	inactive	inactive	inactive	inactive	inactive	–	–	–	inactive	–	inactive	inactive	inactive
CCCCCCCCc1ccc(S(=O)(=O)O)cc1	inactive	inactive	inactive	inactive	inactive	inactive	inactive	inactive	inactive	inactive	inactive	–	inactive	–	inactive	inactive	inactive	inactive	inactive	inactive
